Experimental data published in the supplement of paper PMC13380429.
Counter-ions that a name gives are not always drawn.

Test system: Vero E6 infected with SARS-CoV-2
Test: inhibition of SARS-CoV-2 cytopathic effect; higher = more antiviral protection, active = above 15
Conditions: 48 h

Measured: inhibition of SARS-CoV-2 cytopathic effect

CO[C@H]1C[C@@H]2CC[C@@H](C)[C@@](O)(O2)C(=O)C(=O)N2CCCC[C@H]2C(=O)O[C@H]([C@H](C)C[C@@H]2CC[C@H](n3cnnn3)[C@H](OC)C2)CC(=O)[C@H](C)/C=C(\C)[C@@H](O)[C@@H](OC)C(=O)[C@H](C)C[C@H](C)/C=C/C=C/C=C/1C [zotarolimus]
inactive: 1 nM -1.51% | 8.33 nM -2.41% | 100 nM -1.68% | 833.33 nM -2.21% | 10000 nM 1.71%

C[C@H]1COC2=C1C(=O)C(=O)c1c2ccc2c1CCCC2(C)C [cryptotanshinone]
inactive: 1 nM 1.45% | 8.33 nM 0.55% | 100 nM 2.85% | 833.33 nM -1.89% | 10000 nM -2.92%

O=C1C2CC=CCC2C(=O)N1SC(Cl)(Cl)Cl (stereo not given) [captan]
inactive: 1 nM 1.85% | 8.33 nM 4.35% | 100 nM 4.16% | 833.33 nM 4.29% | 10000 nM 7.49%

N=C(N)NC(=N)Nc1cccc(Cl)c1 [m-chlorophenylbiguanide]
inactive: 1 nM 4.17% | 8.33 nM 4.54% | 100 nM 0.58% | 833.33 nM -7.74% | 10000 nM -1.2%

CN(C)CC/C=C1/c2ccccc2COc2ccc(CC(=O)O)cc21 [Olopatadine hydrochloride (Opatanol)]
inactive: 1 nM 1.34% | 8.33 nM 1.55% | 100 nM 1.65% | 833.33 nM 6.26% | 10000 nM 0.26%

Cc1cc(C(C#N)c2ccc(Cl)cc2)c(Cl)cc1NC(=O)c1cc(I)cc(I)c1O (stereo not given) [closantel]
inactive: 1 nM 0.26% | 8.33 nM 1.55% | 100 nM 1.07% | 833.33 nM 3.04% | 10000 nM 5.87%
